This is an account of results in PubChem BioAssay (EPA / NIEHS).

Read-out in experiment [1]: Collagen I, COL1A1 (gene 1277)
Briefly: BSK_MyoF_CollagenI: BioMAP Diversity Plus: MyoF Assay for Collagen I Biomarker Activity (AID 2284238). Conditions: primary human lung fibroblasts. The gist of the method:
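ELISA readout of Collagen I after 24 h chemical treatment of primary human lung fibroblast cultures; gain of signal scored relative to DMSO vehicle baseline.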

Read-out in experiment [2]: Collagen III, COL3A1 (gene 1281)
The experiment is described as follows: BSK_MyoF_CollagenIII: BioMAP Diversity Plus: MyoF Assay for Collagen III Biomarker Activity (AID 2284239). To be noted: primary human lung fibroblasts. The method in brief:
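Lung fibroblast culture; 24 h compound exposure; collagen III by ELISA; gain-of-signal fit vs DMSO baseline.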

Read-out in experiment [3]: Interleukin 17F (IL17F), IL17F (gene 112744)
Briefly: BSK_BT_xIL17F: BioMAP Diversity Plus: BT Assay for Interleukin 17F (IL17F) Biomarker Activity (AID 2284243). Conditions: primary human B cells with PBMC. The method in brief:
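Secreted IL-17F, read on LumineX xMAP beads, was taken as the endpoint. Cultures combined human B cells and peripheral blood mononuclear cells, sampled 24 hours after dosing, with DMSO serving as negative control.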

Read-out in experiment [4]: Actin alpha 1 (ACTA1), ACTA1 (gene 58)
The experiment is described as follows: BSK_MyoF_ACTA1: BioMAP Diversity Plus: MyoF Assay for Actin alpha 1 (ACTA1) Biomarker Activity (AID 2284244). Conditions: primary human lung fibroblasts. The gist of the method:
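Human lung fibroblasts (MyoF system) dosed with test chemical for 24 h; α-SMA measured by ELISA. Gain of signal fitted relative to DMSO negative control as baseline.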

Read-out in experiment [5]: Interleukin 2 (IL2), IL2 (gene 3558)
The experiment is described as follows: BSK_BT_xIL2: BioMAP Diversity Plus: BT Assay for Interleukin 2 (IL2) Biomarker Activity (AID 2284245). Conditions: primary human B cells with PBMC. The method in brief:
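Human B cells co-cultured with PBMC, exposed to test chemical for 24 h. Secreted IL-2 quantified by Luminex xMAP bead immunoassay; activity fitted in the positive direction relative to DMSO vehicle baseline.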

Read-out in experiment [6]: Basic fibroblast growth factor (bFGF), FGF2 (gene 2247)
Briefly: BSK_MyoF_bFGF: BioMAP Diversity Plus: MyoF Assay for Basic fibroblast growth factor (bFGF) Biomarker Activity (AID 2284246). To be noted: primary human lung fibroblasts. The gist of the method: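 Human lung fibroblasts were dosed with chemicals and bFGF was quantified by ELISA 24 h later. Activity was fitted in the gain-of-signal direction relative to DMSO as negative control and baseline. Parallel SRB total-protein staining tracked overt cytotoxicity.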

Read-out in experiment [7]: Collagen IV, COL4A1 (gene 1282)
The experiment is described as follows: BSK_MyoF_CollagenIV: BioMAP Diversity Plus: MyoF Assay for Collagen IV Biomarker Activity (AID 2284247). To be noted: primary human lung fibroblasts. The method in brief:
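Primary human lung fibroblasts were exposed to test chemicals and sampled 24 h after dosing. Collagen IV levels were measured by ELISA and fitted in the positive direction against DMSO as negative control and baseline.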

The nature of experiment [8]: UKN4_HCS_LUHMES_cell_viability: Viability Assessment in the University of Konstanz (UKN) Leist Lab Neurite Outgrowth Assay in human LUHMES cells (UKN4) (AID 2284232). The gist of the method:
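LUHMES cells differentiated 2 days, replated without cAMP/GDNF, then exposed to compounds for 24 h from attachment. Viability read by high-content fluorescence imaging after 30 min live-staining with H-33342 and calcein-AM; bidirectional fit relative to DMSO baseline.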

Experiment [9] can be described thus: UKN2_HCS_IMR90_cell_viability: Viability Assessment in the University of Konstanz (UKN) Leist Lab Neural Crest Cell Migration Assay in human induced IMR90 Pluripotent Stem Cells (UKN2) (AID 2284233).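 Further: viability of neural crest cells differentiated from IMR90 iPSC measured by calcein-AM fluorescence imaging; cells exposed to compound for 24 h after a 24 h migration phase.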 The gist of the method: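 Human IMR90-derived neural crest cells were allowed to migrate for 24 h into a cell-free zone, then exposed to test chemicals for 24 h. Calcein-AM and Hoechst staining with high-content imaging gave viability, analysed against DMSO baseline.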

Experiment [10] in a line: CCTE_Mundy_HCI_Cortical_NOG_NeuronCount: CCTE's Neurite Outgrowth Assay in rat cortical cells for Neuron Count, Mundy Lab (AID 2284236; active means hit-call score of the fitted dose curve at least 0.9, where 1 is the maximum;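 further: neurons counted by imaging betaIII-tubulin and Hoechst stained cortical cells; cells exposed to compound for about 48 hours before fixation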). The method in brief: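 Read-out: neuron number by high-content imaging of betaIII-tubulin (Alexa Fluor-488) and Hoechst-labelled rat primary cortical cells.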
Experiment [11] can be described thus: CCTE_Mundy_HCI_hNP1_Casp3_7: CCTE's Caspase-Glo 3/7 Assay in human neuroprogenitor cells for Apoptosis, Mundy Lab (AID 2284240). The gist of the method:
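Apoptosis is scored by activated caspase-3/7 luminescence in WA09-derived neural progenitor cells, measured 26.5 h after chemical dosing. Values represent gain of signal relative to DMSO vehicle.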

Experiment [12] is described as follows: CCTE_Mundy_HCI_Cortical_Synap_Neur_Matur_NeuronCount: CCTE's Synaptogenesis and Neurite Maturation Assay in rat cortical cells for Neuron Count, Mundy Lab (AID 2284242; active means hit-call score of the fitted dose curve at least 0.9, where 1 is the maximum). The method in brief:
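Rat primary cortical cells received AraC at DIV 5 to arrest glia, then were dosed with chemicals at DIV 7 through DIV 12. Fixed cells were stained for nuclei, MAP2 and synaptophysin, and neurons were counted by high-content imaging relative to DMSO.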

A short description of experiment [13]: TAMU_PeakParms_SingleDonor1434_QT: Texas A&M University (TAMU) 1.5-hr Human Induced Pluripotent Stem Cell (iPSC)-derived Cardiomyocytes Calcium (Ca+2) Flux Assay for Cardiotoxicity: QT (decay-rise ratio) (AID 2284235; active means hit-call score of the fitted dose curve at least 0.9, where 1 is the maximum). The gist of the method:
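iPSC-derived cardiomyocytes (single donor 1434) dosed at 0.2, 1, 10, 100 uM final in 0.5% DMSO, 90 min at 37C. Ca2+ flux fluorescence decay/rise ratio; EC05 (5% increase versus DMSO) as POD, excluding beat-arrest and severe-notch data.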

The nature of experiment [14]: CCTE_Mundy_HCI_hNP1_CellTiter: CCTE's Cell Titer-Glo 2 Assay in human neuroprogenitor cells for Viability, Mundy Lab (AID 2284241; active means hit-call score of the fitted dose curve at least 0.9, where 1 is the maximum). The method in brief:
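Human neural progenitor cells (hNP1, WA09-derived) were plated on poly-L-ornithine/laminin and grown 40 to 44 hours at 37 °C, 5% CO2 before chemical addition. Twenty-four hours later, ATP was measured by CellTiter-Glo luminescence; loss of signal versus DMSO indicates reduced viability.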

Read-out in experiment [15]: Monokine induced gamma interferon (MIG), CXCL9 (gene 4283)
The experiment is described as follows: BSK_KF3CT_MIG: BioMAP Diversity Plus: KF3CT Assay for Monokine induced gamma interferon (MIG) Biomarker Activity (AID 2284248). To be noted: primary human keratinocytes with fibroblasts. The gist of the method: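 ELISA read-out of MIG after 24 h chemical exposure of human skin primary co-culture (keratinocytes, foreskin fibroblasts). Gain of signal relative to DMSO negative control was analysed.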

Read-out in experiment [16]: Vascular cell adhesion molecule 1 (VCAM1), VCAM1 (gene 7412)
The experiment is described as follows: BSK_BF4T_VCAM1: BioMAP Diversity Plus: BF4T Assay for Vascular cell adhesion molecule 1 (VCAM1) Biomarker Activity (AID 2284249). Conditions: primary human bronchial epithelial cells with fibroblasts. The method in brief:
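Human bronchial epithelial cell and dermal fibroblast co-culture exposed 24 h. VCAM-1 measured by ELISA; parallel SRB total-protein staining for cytotoxicity. Fitted in positive direction relative to DMSO.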

Read-out in experiment [17]: Collagen I, COL1A1 (gene 1277)
The experiment is described as follows: BSK_hDFCGF_CollagenI: BioMAP Diversity Plus: hDFCGF Assay for Collagen I Biomarker Activity (AID 2284250). Conditions: primary human foreskin fibroblasts. The method in brief: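 Primary human foreskin fibroblasts (hDFCGF system) exposed to chemical for 24 h; Collagen I measured by ELISA. Activity fitted in the positive direction relative to DMSO baseline, with SRB total-protein staining in parallel cultures for overt cytotoxicity.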

Read-out in experiment [18]: Interferon-inducible T-cell alpha chemoattractant (ITAC), CXCL11 (gene 6373)
The experiment is described as follows: BSK_hDFCGF_ITAC: BioMAP Diversity Plus: hDFCGF Assay for Interferon-inducible T-cell alpha chemoattractant (ITAC) Biomarker Activity (AID 2284251). To be noted: primary human foreskin fibroblasts. The gist of the method: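 Fibroblasts (human foreskin, primary) are treated with chemical, cultured 24 h, then assayed for I-TAC by ELISA. Overt toxicity is checked in parallel cultures by sulforhodamine B staining of total protein at the same time point.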

SMILES strings stand for the structures. Values joined by “and” are separate entries in the source; they are usually repeats but may differ in a detail not shown here. Equal entries are not always repeated. Inconclusive results are not listed. A structure can be active in one record and inactive in another. Active and inactive are the calls of the source. How the source made its calls, unless noted: active means hit-call score of the fitted dose curve at least 0.9, where 1 is the maximum; inactive means score below 0.9.

In the case of `CCCCCCCCCCCCCC[N+](C)(C)C`, the AC50 in [1] was 1.5 µM (active); in [2] it was 1.85 µM (active); in experiment [3], 2.26 µM (active); in experiment [4], 2.31 µM (active); in experiment [5], 1.67 µM (active); in [6], 4.65 µM (active). The AC50 in [7] is 5.43 µM (active).
For the compound `CC1=C(/C=C/C(C)=C/C=C/C(C)=C/C(=O)O)C(C)(C)CCC1`, the half-maximal activity concentration (AC50) in experiment [8] was 48 µM (active). Also, the compound was classed as inactive in [9], in experiment [10], in experiment [11] and in experiment [12].
As for `c1ccc2c(c1)ccc1ccccc12`, in experiment [13], the result was inactive.
On to `OCCC(F)(F)C(F)(F)C(F)(F)C(F)(F)C(F)(F)C(F)(F)C(F)(F)C(F)(F)F`, for which the AC50 is 19.8 µM (active) and 17.2 µM (active) in experiment [1]; 14.5 µM (active) and 10 µM (active) in experiment [2]; 22.9 µM (active) and 36.3 µM (active) in experiment [3]; 14.6 µM (active) and 15.1 µM (active) in experiment [4]; 23.6 µM (active) and 28.4 µM (active) in experiment [5]; 17.4 µM (active) and 10.7 µM (active) in experiment [6]. In addition, the concentration at half-maximal activity (AC50) in experiment [15] is 21.4 µM (active) and 23.7 µM (active); in [16], 8.57 µM (active) and 8 µM (active); in [17], 17.8 µM (active); in experiment [18] it was 12.4 µM (active). Also, the outcome in [11], in experiment [14], in experiment [7] and in experiment [17] was inactive.
As for `OCCC(F)(F)C(F)(F)C(F)(F)C(F)(F)C(F)(F)C(F)(F)F`, the concentration at half-maximal activity (AC50) in [1] was 54.6 µM (active); in [3] it was 5.95 µM (active); in experiment [17], 30 µM (active) and 46.9 µM (active); in experiment [18] it was 55 µM (active) and 57.4 µM (active). The result in experiment [1], in experiment [2], in experiment [11], in [3], in experiment [4] and in experiment [5] was inactive. The result in [6], in [7], in [15] and in experiment [16] was inactive.
`c1ccc2c(c1)Cc1ccccc1-2`: in [13], the outcome was inactive.
In the case of `CN1CCC[C@H]1c1cccnc1`, the call in [8], in experiment [9], in experiment [10] and in experiment [11] was inactive.
Regarding `FC(F)(I)C(F)(F)C(F)(F)C(F)(F)C(F)(F)C(F)(F)I`, the AC50 in experiment [1] was 4.42 µM (active) [middle of 5 runs]; in experiment [2], 4.38 µM (active) [middle of 5 runs]; in experiment [6], 8.27 µM (active) [middle of 5 runs]; in experiment [15], 9.38 µM (active) [middle of 5 runs]; in experiment [16] it was 6.79 µM (active) [middle of 5 runs]; in [17] it was 14 µM (active) and 10.1 µM (active). Also, in [18], the AC50 was 5.16 µM (active) [middle of 5 runs]. In addition, the result in experiment [7] and in [17] was inactive.
